Data: PubChem BioAssay (Tox21)
Where “and” joins values, the source holds several entries; their conditions need not be identical. Equal values may be shown once. Results filed as inconclusive are left out. Entries that show only a call come without a potency. A structure can be active in one record and inactive in another. Calls of active or inactive are those of the source. Calls follow the shape of the dose curve; as a rule, active = well fitted activation curve with a large enough effect in the repeat runs; inconclusive = weak or mixed curves; inactive = no such curve, though single readings can be large or run the other way.

Molecular target: Nuclear receptor subfamily 1 group I member 3 (Homo sapiens) (UniProt Q14994)
Experiment: qHTS assay to identify small molecule agonists of the constitutive androstane receptor (CAR) signaling pathway (AID 1224839); also: nearly all actives have a fitted effect of over 15% in size;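 as to activation: HepG2 cells stably carrying human CAR and a CYP2B6 luciferase reporter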
Conditions: HepG2 hCAR CYP2B6-luciferase, agonist mode, 24 h; series mostly up to 92.4 µM
From the text: National Center for Advancing Translational Sciences [NCATS] NIH Chemical Genomics Center [NCGC] U.S. Environmental Protection Agency [EPA] National Institutes of Environmental Health Sciences [NIEHS] National Toxicology Program [NTP] Assay overview: The constitutive androstane receptor (CAR) is a nuclear receptor which regulates multiple drug metabolizing enzymes (DMEs) and transporters. Activating CAR will generally increase the transcription and subsequent translation of CYP2B6 and CYP3A4. These two DMEs represent about 50% of the drug metabolizing potential in the body. […] Recently, there have also been studies performed indicating CARs role in energy metabolism and cancer therapy. Therefore, inducing CARs activity could have a potential effect on diabetes and cancer. Identifying environmental toxins and compounds which modulate CAR, through the use of the Tox21 10K compound collection, will be an important step in determining the toxicity and potential therapeutic effects these factors will have on the human body.
Assay Protocol Summary: A double-stable (hCAR and CYP2B6-2.2kb) transfected cell line, derived from human hepatoma (HepG2) cells, was utilized for the duration of the quantitative high-throughput screens. The HepG2-CYP2B6-hCAR cells suspended in DMEM culture medium supplemented with 10% FBS, 5 ug/mL blasticidin, 0.5 mg/mL geneticin, 100 U/mL penicillin and 100 ug/mL streptomycin were dispensed at 2500 cells/4 uL/well in 1536-well white solid bottom plates using a Multidrop Combi. After the assay plates were incubated at 37 C/5% CO2 for 4 hrs, 23 nL of compounds at 15 concentrations (from 5-48 columns) or positive control (from 1 to 4 columns) were transferred to the assay plates using a Pintool station. One uL of PK11195, was added using a Flying Reagent Dispenser to generate a final concentration of 0.75 uM PK11195 inside each well. After a 24 hr incubation period at 37 C/5% CO2, four uL of ONE-Glo reagent was added into the assay plates using a Flying Reagent Dispenser. After a 30 min incubation period at room temperature, the luminescence intensity in the assay plates was measured using a ViewLux plate reader.
Potency is read from the fitted curve at half-maximal effect.

Nuclear receptor subfamily 1 group I member 3 (Homo sapiens), sequence (Q14994 whole entry, looked up): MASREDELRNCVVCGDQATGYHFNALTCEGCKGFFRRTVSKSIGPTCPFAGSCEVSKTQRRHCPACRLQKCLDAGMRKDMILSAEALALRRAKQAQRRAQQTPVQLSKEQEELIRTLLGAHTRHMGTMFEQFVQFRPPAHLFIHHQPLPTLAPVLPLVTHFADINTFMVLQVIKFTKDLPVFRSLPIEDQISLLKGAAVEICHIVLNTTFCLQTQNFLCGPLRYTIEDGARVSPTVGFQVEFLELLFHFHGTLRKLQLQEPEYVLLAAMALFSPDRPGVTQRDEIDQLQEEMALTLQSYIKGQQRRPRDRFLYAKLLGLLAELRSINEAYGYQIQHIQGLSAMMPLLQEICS

| SMILES | Potency | activation |
| --- | --- | --- |
| CC1=C(C)S(=O)(=O)CCS1(=O)=O | 3.01 µM (active) | – |
| N[C@@H](Cc1cc(I)c(Oc2cc(I)c(O)c(I)c2)c(I)c1)C(=O)O | inactive | – |
| c1ccc2c(c1)ccc1ccccc12 | inactive | – |
| CCCCC(CC)CO (stereo not given) | inactive | – |
| CSCCC=O | inactive | – |
| CCCCCOC(C)=O | inactive | – |
| CCCCCC/C(C=O)=C\c1ccccc1 | inactive | – |
| OCCOCCOCCO | inactive | – |
| CCOC(=O)NNc1nncc2ccccc12 | inactive | – |
| C#CCN(C)Cc1ccccc1 | inactive | – |
| O=C=NCCCCCCN=C=O | inactive | – |
| C/C=C1/CC2C=CC1C2 (stereo not given) | inactive | – |
| CCCCCCCCCCCCS | inactive | – |
| C=CCNC(N)=S | inactive | – |
| CCCCOC(=O)COc1ccc(Cl)cc1Cl | inactive | – |
| Nc1cc([N+](=O)[O-])ccc1O | inactive | – |
| O=C(O)c1ccc(C(=O)O)cc1 | inactive | – |
| O=[N+]([O-])c1ccc(/C=C/c2ccc([N+](=O)[O-])cc2S(=O)(=O)O)c(S(=O)(=O)O)c1 | inactive | – |
| ON=C1CCCCC1 | inactive | – |
| O=C(O)CC(C(=O)O)C(CC(=O)O)C(=O)O (stereo not given) | inactive | – |

| SMILES | Potency | activation |
| --- | --- | --- |
| O=c1[nH]c(=O)n([C@H]2C[C@H](O)[C@@H](CO)O2)cc1Br | 7.81 µM (active) and 10.6 µM (active) | – |
| CCCCCCCCC/C=C/CC1CC(=O)OC1=O (stereo not given) | inactive | – |
| CCC(O)OCCCOC (stereo not given) | inactive | – |
| O=C(O)CCCC[C@@H]1SC[C@@H]2NC(=O)N[C@@H]21 | inactive | – |
| CC(=O)OCC(=O)[C@@]12N=C(C)O[C@@H]1C[C@H]1[C@@H]3CCC4=CC(=O)C=C[C@]4(C)[C@H]3[C@@H](O)C[C@@]12C | inactive | – |
| COc1ccc(NC(C)=O)cc1N | inactive | – |
| OC[C@H]1O[C@@](CO)(O[C@H]2O[C@H](CO)[C@@H](O)[C@H](O)[C@H]2O)[C@@H](O)[C@@H]1O | inactive | – |
| O=C(Oc1ccccc1)c1ccccc1 | inactive | – |
| CC1=CC(=O)NS(=O)(=O)O1 | inactive | – |
| Cc1cccc(O)c1 | inactive | – |
| CN(C)CCOCCN(C)C | inactive | – |
| Cc1ccc(N(C)C)cc1 | inactive and 27.3 µM (active) | – |
| CCCCCCOCCO | inactive | – |
| NNc1nncc2ccccc12 | 12.2 µM (active) | 12.7% [at 19 µM] (inactive) |
| OCC(CO)(CBr)CBr | inactive | – |
| O=C(O)c1cc(=O)c2c(OCC(O)COc3cccc4oc(C(=O)O)cc(=O)c34)cccc2o1 | inactive | – |
| COS(C)(=O)=O | inactive | – |
| CC[C@H](C)C(=O)O[C@H]1C[C@@H](C)C=C2C=C[C@H](C)[C@H](CC[C@@H]3C[C@@H](O)CC(=O)O3)[C@H]21 | inactive | – |
| CCN(CC)c1ccc(C(=O)c2ccccc2C(=O)O)c(O)c1 | 61.3 µM (active) and 34.4 µM (active) | – |
